Here are results for 20 molecules from PubChem BioAssay.

One may read the inhibition as the change of the read-out against control, counted positive when it falls.

The nature of assay [1]: antimalarial activity against Dd2 strain (AID 2302;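 active = growth inhibition above 50% at the single 2 µM test dose, taken to imply half-maximal potency below 2 µM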;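 also: 0% = DMSO untreated growth and 100% = chloroquine plus artemisinin killed control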). The following applies: P. falciparum Dd2 in RBCs, LDH growth readout, 72 h; at 2 µM; hits give high values.
Assay [2] in a line: human hepatoma cell viability loss – ATP luminescence, cytotoxicity control for P. falciparum antimalarial project, primary screen (AID 2303;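 active = inhibition above 50%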;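 also: 0% = DMSO wells and 100% = digitonin-killed cells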). The following applies: HepG2 viability, 24-48 h, at 10 µM, hits give high values.
For assay [3], the target named is L-lactate dehydrogenase (Plasmodium falciparum (isolate CDC / Honduras)) (UniProt Q27743). Description: PfLDH activity inhibition – cell lysate, 3D7 strain, counter-screen for P. falciparum growth inhibition project (AID 2304).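 Also: 0% = vehicle and 100% = reference inhibitor.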 The following applies: P. falciparum 3D7 crude extract, LDH APAD/NBT absorbance; at 2 µM; hits give high values.
L-lactate dehydrogenase (Plasmodium falciparum (isolate CDC / Honduras)), sequence (Q27743 whole entry, looked up): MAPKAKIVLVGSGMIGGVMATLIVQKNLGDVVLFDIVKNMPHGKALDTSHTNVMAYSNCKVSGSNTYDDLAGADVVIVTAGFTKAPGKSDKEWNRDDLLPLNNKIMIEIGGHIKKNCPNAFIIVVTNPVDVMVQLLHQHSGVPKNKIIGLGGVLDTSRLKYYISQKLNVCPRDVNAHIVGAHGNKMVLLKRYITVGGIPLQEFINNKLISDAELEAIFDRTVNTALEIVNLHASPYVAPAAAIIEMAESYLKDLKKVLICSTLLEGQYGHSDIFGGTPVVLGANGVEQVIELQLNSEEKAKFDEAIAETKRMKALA
Assay [4] is described as follows: inhibition of 3D7 malaria parasite growth – strain 3D7 (AID 2306).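 Also: 0% = DMSO wells and 100% = chloroquine plus artemisinin control wells.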 The following applies: P. falciparum 3D7 erythrocytic growth, LDH absorbance, 72 h; at 2 µM; hits give high values.
Assay [5] has as its target Calcium-dependent protein kinase 1 (Plasmodium falciparum (isolate 3D7)) (UniProt P62344). Description: PfCDPK1 kinase inhibitors, biochemical, TCAMS library (AID 1159585; cut-off not given, nearly all actives have IC50 up to about 0.98 µM;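 also: inhibitors leave more ATP so luminescence rises with inhibition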). The following applies: recombinant PfCDPK1, Kinase-Glo ATP depletion luminescence.
For assay [6], the target named is Plasmodium falciparum protein kinase 6 (PK6, PF3D7_1337100) (UniProt Q8IDW1). As to the kind of experiment: PfPK6 kinase inhibitors, biochemical, TCAMS library (AID 1159586). The following applies: recombinant PfPK6, Kinase-Glo ATP depletion luminescence. In general terms: Kinase-Glo reads ATP consumption through a luciferase reaction.
Plasmodium falciparum protein kinase 6 (PK6, PF3D7_1337100), sequence (Q8IDW1 1-305): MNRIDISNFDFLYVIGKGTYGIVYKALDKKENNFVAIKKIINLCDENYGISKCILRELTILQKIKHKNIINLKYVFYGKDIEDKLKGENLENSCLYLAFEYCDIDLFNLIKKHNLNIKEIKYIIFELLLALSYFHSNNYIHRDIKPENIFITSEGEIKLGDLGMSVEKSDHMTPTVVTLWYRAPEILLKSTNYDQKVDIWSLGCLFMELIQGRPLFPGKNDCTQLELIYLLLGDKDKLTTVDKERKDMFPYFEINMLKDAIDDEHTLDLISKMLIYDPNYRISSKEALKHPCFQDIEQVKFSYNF
Assay [7] concerns the target Protein kinase 7 (PK7), Plasmodium falciparum 3D7 (PF3D7_0213400) (UniProt Q7YTF7). Description: inhibition of Plasmodium PK7 catalytic activity – biochemical, TCAMS antimalarial set, Kinase-Glo luminescence (AID 1159587). The following applies: recombinant PfPK7, Kinase-Glo ATP depletion luminescence.
Assay [8] concerns the target Calcium-dependent protein kinase 4 (Plasmodium falciparum (isolate 3D7)) (UniProt Q8IBS5). Description: PfCDPK4 kinase inhibitors, biochemical, TCAMS library (AID 1159588; cut-off not given, nearly all actives have IC50 up to about 0.91 µM). The following applies: recombinant PfCDPK4, Kinase-Glo ATP depletion luminescence.

A number with no mark means an inactive call. For some of these results: Results with a measured potency or affinity are listed apart. Calls of active or inactive are those of the source. Unless noted, no rule for the calls is given here.

Calcium-dependent protein kinase 1 (Plasmodium falciparum (isolate 3D7)), sequence (P62344 whole entry, looked up): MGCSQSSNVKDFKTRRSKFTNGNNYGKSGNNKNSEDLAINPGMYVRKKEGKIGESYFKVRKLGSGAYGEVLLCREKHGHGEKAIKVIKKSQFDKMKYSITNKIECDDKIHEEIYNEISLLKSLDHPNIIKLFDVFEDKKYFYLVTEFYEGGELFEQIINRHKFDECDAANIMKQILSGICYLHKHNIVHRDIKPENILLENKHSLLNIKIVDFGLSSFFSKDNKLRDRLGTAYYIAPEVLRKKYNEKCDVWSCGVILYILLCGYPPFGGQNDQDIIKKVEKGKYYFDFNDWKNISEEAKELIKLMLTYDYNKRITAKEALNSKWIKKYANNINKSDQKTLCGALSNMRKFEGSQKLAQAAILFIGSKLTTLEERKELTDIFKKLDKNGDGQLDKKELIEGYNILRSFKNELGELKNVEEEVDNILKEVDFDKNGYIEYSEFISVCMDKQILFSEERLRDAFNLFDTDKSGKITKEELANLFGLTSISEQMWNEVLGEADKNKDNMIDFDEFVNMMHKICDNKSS
Calcium-dependent protein kinase 4 (Plasmodium falciparum (isolate 3D7)), sequence (Q8IBS5 whole entry, looked up): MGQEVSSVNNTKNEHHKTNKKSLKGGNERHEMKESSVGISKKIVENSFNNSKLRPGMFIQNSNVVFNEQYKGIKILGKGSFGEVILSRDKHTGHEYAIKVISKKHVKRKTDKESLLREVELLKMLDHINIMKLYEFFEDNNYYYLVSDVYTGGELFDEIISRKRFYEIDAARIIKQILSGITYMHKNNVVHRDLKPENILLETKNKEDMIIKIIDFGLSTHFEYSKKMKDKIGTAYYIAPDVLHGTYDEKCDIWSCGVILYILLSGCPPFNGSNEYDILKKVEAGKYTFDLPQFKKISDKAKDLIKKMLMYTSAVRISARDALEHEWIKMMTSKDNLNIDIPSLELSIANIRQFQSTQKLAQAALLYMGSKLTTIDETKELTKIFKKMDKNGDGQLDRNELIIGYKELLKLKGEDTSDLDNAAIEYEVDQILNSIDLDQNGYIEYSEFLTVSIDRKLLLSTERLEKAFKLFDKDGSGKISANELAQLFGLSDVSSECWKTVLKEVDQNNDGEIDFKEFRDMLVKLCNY
Protein kinase 7 (PK7), Plasmodium falciparum 3D7 (PF3D7_0213400), sequence (Q7YTF7 1-343): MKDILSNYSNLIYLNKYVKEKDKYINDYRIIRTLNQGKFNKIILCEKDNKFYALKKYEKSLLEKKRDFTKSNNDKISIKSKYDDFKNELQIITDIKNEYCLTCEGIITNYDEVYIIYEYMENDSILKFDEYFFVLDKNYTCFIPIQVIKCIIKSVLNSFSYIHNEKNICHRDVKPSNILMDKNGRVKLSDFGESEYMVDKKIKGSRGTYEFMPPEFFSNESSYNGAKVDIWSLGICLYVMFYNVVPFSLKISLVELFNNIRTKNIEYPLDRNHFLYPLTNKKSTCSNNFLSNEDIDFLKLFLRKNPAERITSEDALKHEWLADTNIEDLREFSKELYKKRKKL

Turning to `CN(C)c1ccc(C=Cc2ccc3ccccc3n2)c(Cl)c1`, the growth inhibition in assay [1] was 95% (active); in assay [4], 94% (active). Also, the inhibition in assay [2] is 59% (active); in assay [3] it was 1%. In addition, the result in assay [5], in assay [6], in assay [7] and in assay [8] was inactive.
`CCc1c[nH]c2c(N3CCCCS3(=O)=O)cc(C(=O)N[C@@H](Cc3ccccc3)[C@H](O)CNCc3cccc(OC)c3)cc12`: the growth inhibition in assay [1] was 91% (active); in assay [4], 86% (active). Moreover, the inhibition is 0% in assay [2] and -3% in assay [3]. Moreover, the result in assay [5], in assay [6], in assay [7] and in assay [8] was inactive.
In the case of `CC(=O)Nc1ccc(C(=O)Nc2cccc(-c3ccc(-c4nc5ccc(C(F)(F)F)cc5[nH]4)s3)c2)cn1`, the growth inhibition in assay [1] was 98% (active); in assay [4] it was 100% (active). The inhibition is 42% in assay [2] and 3% in assay [3]. The outcome in assay [5], in assay [6], in assay [7] and in assay [8] was inactive.
As for `O=C(/C=C/c1ccc(Cl)c(Cl)c1)NCC(CCCN1CCC(c2c[nH]c3ccccc23)CC1)c1ccccc1` (stereo not given), the growth inhibition is 46% in assay [1] and 100% (active) in assay [4]. Also, the inhibition in assay [2] was 98% (active); in assay [3], 3%. Besides, the outcome in assay [5], in assay [6], in assay [7] and in assay [8] was inactive.
Turning to `CCCCCCCc1[nH]c2ccccc2c(=O)c1C`, the growth inhibition was 96% (active) in assay [1] and 97% (active) in assay [4]. Besides, the inhibition in assay [2] is 48%; in assay [3] it was 2%. Moreover, the result in assay [5], in assay [6], in assay [7] and in assay [8] was inactive.
Regarding `NC(N)=NN=Cc1ccccc1OCc1ccccc1Cl`, the growth inhibition is 30% in assay [1] and 101% (active) in assay [4]. Further, the inhibition is 14% in assay [2] and 5% in assay [3]. Further, the result in assay [5], in assay [6], in assay [7] and in assay [8] was inactive.
Regarding `O=C(Nc1cccc(-c2ccc(CN3CCCC3)cc2)c1)c1ccc(Cl)cc1`, the growth inhibition in assay [1] was 47%; in assay [4], 100% (active). Besides, the values for the inhibition in assay [2] and in assay [3] were 29% and -1%, respectively. The result in assay [5], in assay [6], in assay [7] and in assay [8] was inactive.
`CCc1ccc(CN2CCC(CNC(=O)c3cc(-c4cccc(Cl)c4)cs3)C2)cc1` (stereo not given): the values for the growth inhibition in assay [1] and in assay [4] were 19% and 88% (active), respectively. Also, the results for the inhibition in assay [2] and in assay [3] were 27% and 4%, respectively. Further, the outcome in assay [5], in assay [6], in assay [7] and in assay [8] was inactive.
In the case of `COC(=O)C(NC(=O)c1ccc(-c2ccc(-c3nc4ccccc4[nH]3)s2)cc1)c1ccc(O)cc1` (stereo not given), the growth inhibition in assay [1] was 49%; in assay [4], 83% (active). Besides, the inhibition is 99% (active) in assay [2] and 3% in assay [3]. Also, the result in assay [5], in assay [6], in assay [7] and in assay [8] was inactive.
`O=C(CCC1CCCCC1)NCCNc1cccc2ccccc12`: the values for the growth inhibition in assay [1] and in assay [4] were 57% (active) and 90% (active), respectively. Moreover, the figures for the inhibition in assay [2] and in assay [3] were 7% and -1%, respectively. Also, the outcome in assay [5], in assay [6], in assay [7] and in assay [8] was inactive.
For the molecule `COc1ccc(C2CC(=O)C3=C(C2)NC(C)=C(C(=O)OC(C)C)C3c2ccccc2F)cc1OC` (stereo not given), the figures for the growth inhibition in assay [1] and in assay [4] were 99% (active) and 100% (active), respectively. Besides, the inhibition is 14% in assay [2] and 0% in assay [3]. In addition, the outcome in assay [5], in assay [6], in assay [7] and in assay [8] was inactive.
As for `CCCCCCC(C)c1cc(O)c2c(c1)OC(C)(C)C=C2c1ccncc1` (stereo not given), the figures for the growth inhibition in assay [1] and in assay [4] were 29% and 98% (active), respectively. Moreover, the inhibition in assay [2] was -7%; in assay [3] it was 0%. Moreover, the result in assay [5], in assay [6], in assay [7] and in assay [8] was inactive.
As for `CN1CCC(C(=O)Nc2cccc(-c3ccc(-c4nc5ccccc5[nH]4)cc3)c2)CC1`, the values for the growth inhibition in assay [1] and in assay [4] were 15% and 82% (active), respectively. Moreover, the figures for the inhibition in assay [2] and in assay [3] were 7% and 5%, respectively. The outcome in assay [5], in assay [6], in assay [7] and in assay [8] was inactive.
With `O=C(Nc1ccc(Cl)cc1)Nc1cccc(-c2cc(CNCCc3ccccc3)oc2-c2ccncc2)c1`, the growth inhibition in assay [1] is 92% (active); in assay [4] it was 101% (active). The inhibition was 40% in assay [2] and 1% in assay [3]. Also, the result in assay [5], in assay [6], in assay [7] and in assay [8] was inactive.
In the case of `CCN(CC)CCCC(C)Nc1c(-c2ccc(C)cc2)cnc2ccccc12` (stereo not given), the growth inhibition is 65% (active) in assay [1] and 85% (active) in assay [4]. In addition, the values for the inhibition in assay [2] and in assay [3] were 8% and 1%, respectively. For the same molecule, the outcome in assay [5], in assay [6], in assay [7] and in assay [8] was inactive.
For `COc1ccc(CCn2c(=N)c(C(=O)NCc3ccccc3)cc3c(=O)n4ccccc4nc32)cc1`, the figures for the growth inhibition in assay [1] and in assay [4] were 18% and 100% (active), respectively. For the same molecule, the inhibition in assay [2] is 14%; in assay [3], -1%. Further, the result in assay [5], in assay [6], in assay [7] and in assay [8] was inactive.
For the molecule `NC1CCN(c2nc(NCCc3ccc(O)cc3)nc(NCc3ccccc3-c3ccc(C(F)(F)F)cc3)n2)CC1`, the growth inhibition is 72% (active) in assay [1] and 100% (active) in assay [4]. Moreover, the results for the inhibition in assay [2] and in assay [3] were 18% and 1%, respectively. In addition, the outcome in assay [5], in assay [6], in assay [7] and in assay [8] was inactive.
In the case of `NCCC(=O)Nc1ccc(-c2cnc3[nH]cc(-c4ccc(C(=O)O)cc4)c3c2)cn1`, the results for the growth inhibition in assay [1] and in assay [4] were 67% (active) and 99% (active), respectively. Moreover, the values for the inhibition in assay [2] and in assay [3] were -8% and 3%, respectively. In addition, the result in assay [5], in assay [6], in assay [7] and in assay [8] was inactive.
Turning to `O=C(Nc1ccc(-c2nc3ccccc3[nH]2)cc1)C1CCN(Cc2cccc(F)c2F)CC1`, the growth inhibition in assay [1] is 51% (active); in assay [4], 97% (active). The inhibition was 23% in assay [2] and 2% in assay [3]. The outcome in assay [5], in assay [6], in assay [7] and in assay [8] was inactive.
For the molecule `O=C(Nc1ccc(OC2CCN(Cc3ccc(F)cc3)CC2)c(Cl)c1)c1cccs1`, the growth inhibition was 96% (active) in assay [1] and 95% (active) in assay [4]. Besides, the inhibition in assay [2] was 7%; in assay [3] it was -1%. Besides, the result in assay [5], in assay [6], in assay [7] and in assay [8] was inactive.
